The nature of assay [1]: small molecules captured by biotinylated probe aFSTL3 – biochemical, small-molecule microarray, fluorescence 635/667, stem cell growth factor project, primary screen (AID 1064).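 Note: measures binding of the biotinylated anti-FSTL3 antibody to printed compounds.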 As to conditions: higher = more signal.
The nature of assay [2]: binders from COS7 lysate, DM2A8 probe, primary screen, torsin A project, cell lysate, small-molecule microarray, fluorescence 635/667 (AID 1065). The settings on record: higher = more signal, COS7 lysate expressing mutant human TOR1A.
A short description of assay [3]: small molecules captured by biotinylated probe aFGF2 – biochemical, small-molecule microarray, fluorescence 635/667, stem cell growth factor project, primary screen (AID 1067).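 Note: measures binding of biotinylated aFGF2 protein to printed compounds on slides; z-score merges feature fluorescence and signal-to-noise across triplicate slides.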 The settings on record: higher = more signal.
The nature of assay [4]: small molecules captured by biotinylated probe aFGF10 – biochemical, small-molecule microarray, fluorescence 635/667, stem cell growth factor project, primary screen (AID 1071).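 Note: score merges 667 nm spot intensity and signal to noise from triplicate slides.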 The settings on record: higher = more signal.
In assay [5] the target is Neurogenic locus notch homolog protein 2 (Homo sapiens) (UniProt Q04721). Nature of the assay: small molecules binding Notch2 protein – biochemical, small-molecule microarray, 635 nm fluorescence, stem cell growth factors, primary screen (AID 1073). As to conditions: higher = more signal.
Assay [6] deals with Pro-neuregulin-1, membrane-bound isoform (Homo sapiens) (UniProt Q02297). In words: small molecules binding neuregulin-1 protein – biochemical, small-molecule microarray, fluorescence 635/667, psychiatric disease protein project, primary screen (AID 1075).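 Note: score combines 667 nm spot fluorescence with signal to noise.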 The settings on record: NRG1 binding, 635 nm fluorescence, higher = more signal.
The subject of assay [7] is Neuregulin-1 EGF-like domain. Nature of the assay: small molecules binding NRG1 EGF domain – biochemical, small-molecule microarray, 635 nm fluorescence, primary screen (AID 1081).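 Note: binding of the protein to compounds printed on small-molecule microarray slides.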 The settings on record: higher = more signal.
Assay [8] in a line: FRG1 expression reporter modulators in myotubes – cell-based, C2C12 myotubes, firefly/Renilla luciferase, luminescence, FRG1 inhibition for FSHD, primary screen (AID 1084). The settings on record: FRG1 promoter luciferase, higher = more signal, called active from +8 up or from −8 down.
Assay [9] can be described thus: small molecules captured by biotinylated probe aFST – biochemical, small-molecule microarray, fluorescence 635/667, stem cell growth factor project, primary screen (AID 1086).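 Note: score merges 667 nm fluorescence with signal-to-noise of each printed compound spot.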 The settings on record: higher = more signal.
Assay [10] in a line: binders of probe aHhip on microarray, primary screen, stem cell growth factor project, biochemical, small-molecule microarray, fluorescence 635/667 (AID 1087).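 Note: score merges spot fluorescence at 667nm with spot signal to noise ratio.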 The settings on record: higher = more signal.
Assay [11] deals with PRMT1 (protein arginine N-methyltransferase 1). In words: small molecules binding arginine methyltransferase PRMT1 – biochemical, small-molecule microarray, 635 nm fluorescence, primary screen (AID 1088).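 Note: binding of Prmt1 protein to compounds spotted on small-molecule microarray slides.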 As to conditions: higher = more signal.
The nature of assay [12]: growth effects on S. cerevisiae YJM789 – YJM789 clinical isolate, OD600, 24 h, basal, primary screen (AID 1089).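 Note: growth of clinical yeast isolate S. cerevisiae YJM 789 seeded 1000 cells per well; test concentration not given here.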 As to conditions: higher = more signal, called active from +8 up or from −8 down.
Assay [13] is described as follows: S. pombe growth modifiers, basal conditions – strain 972, OD600, 24 h, no modulator, primary screen (AID 1090).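 Note: basal condition with compound alone and no growth modifier present; test concentration not given here.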 The settings on record: S. pombe 972 growth, higher = more signal, called active from +8 up or from −8 down.
Assay [14] can be described thus: budding yeast growth modifiers under rapamycin – strain BY4716, OD600, 96 h, primary screen (AID 1091). Note: test concentration not given here. As to conditions: S. cerevisiae BY4716 + rapamycin, higher = more signal, called active from +8 up or from −8 down.
In assay [15] the target is Torsin-1A-interacting protein 2 (Homo sapiens) (UniProt Q8NFQ8). Nature of the assay: small molecules binding lysate-expressed LULL1 – cell lysate, human LULL1 lysate, 635/667 nm fluorescence, primary screen (AID 1092).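 Note: probe is lysate of COS7 cells overexpressing human LULL1; score merges per-feature 667 nm fluorescence with signal-to-noise.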 As to conditions: small-molecule microarray, hLULL1 lysate binding, 635 nm fluorescence; higher = more signal.
Assay [16] is described as follows: optical density change of DRC41 E. coli – strain DRC41, OD650, 24 h, E. coli filamentation project, primary screen (AID 1093).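 Note: MC1000 strain lacking acrAB efflux and sulA so SOS filamentation is blocked; test concentration not given here.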 As to conditions: E. coli DRC41 growth, higher = more signal, called active from +8 up or from −8 down.
Assay [17] is described as follows: probe aLefty2 binding to arrayed compounds – biochemical, biotinylated probe, 635/667 nm fluorescence, primary screen (AID 1094).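 Note: score merges spot fluorescence near 667 nm with spot signal-to-noise ratio.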 As to conditions: small-molecule microarray, higher = more signal.
The subject of assay [18] is Noggin (protein binding on small-molecule microarray). In words: small molecules binding Noggin protein – biochemical, 635/667 nm fluorescence, primary screen (AID 1095).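 Note: score merges 667 nm feature fluorescence with signal to noise over triplicate slides.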 As to conditions: 635 nm fluorescence, higher = more signal.
In assay [19] the target is Neurogenic locus notch homolog protein 3 (Homo sapiens) (UniProt Q9UM47). Nature of the assay: small molecules binding NOTCH3 protein – biochemical, 635/667 nm fluorescence, primary screen (AID 1096). As to conditions: small-molecule microarray, 635 nm fluorescence, higher = more signal.
Assay [20] can be described thus: probe aEGFR binding to arrayed compounds – biochemical, biotinylated probe, 635/667 nm fluorescence, primary screen (AID 1097).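 Note: probe is a biotinylated anti-EGFR antibody binding compounds printed on slides; score combines fluorescence near 667 nm and signal to noise of each spot.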 The settings on record: small-molecule microarray, higher = more signal.

Active and inactive are the calls of the source.

Sequence of Torsin-1A-interacting protein 2 (Homo sapiens) (Q8NFQ8 whole entry, looked up): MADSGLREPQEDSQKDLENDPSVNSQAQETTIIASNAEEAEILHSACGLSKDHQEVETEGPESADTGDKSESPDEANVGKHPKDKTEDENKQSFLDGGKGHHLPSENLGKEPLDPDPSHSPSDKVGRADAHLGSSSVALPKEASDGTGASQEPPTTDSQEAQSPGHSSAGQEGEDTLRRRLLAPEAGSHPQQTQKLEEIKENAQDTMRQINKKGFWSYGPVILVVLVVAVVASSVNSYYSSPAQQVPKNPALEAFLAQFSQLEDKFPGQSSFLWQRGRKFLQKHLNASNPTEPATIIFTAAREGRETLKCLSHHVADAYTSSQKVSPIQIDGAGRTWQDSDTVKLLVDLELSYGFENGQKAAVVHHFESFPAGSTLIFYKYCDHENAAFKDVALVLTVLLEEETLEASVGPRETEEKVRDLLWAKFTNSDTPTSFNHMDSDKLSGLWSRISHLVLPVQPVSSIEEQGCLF
Sequence of Neurogenic locus notch homolog protein 2 (Homo sapiens) (Q04721 whole entry, looked up, canonical isoform): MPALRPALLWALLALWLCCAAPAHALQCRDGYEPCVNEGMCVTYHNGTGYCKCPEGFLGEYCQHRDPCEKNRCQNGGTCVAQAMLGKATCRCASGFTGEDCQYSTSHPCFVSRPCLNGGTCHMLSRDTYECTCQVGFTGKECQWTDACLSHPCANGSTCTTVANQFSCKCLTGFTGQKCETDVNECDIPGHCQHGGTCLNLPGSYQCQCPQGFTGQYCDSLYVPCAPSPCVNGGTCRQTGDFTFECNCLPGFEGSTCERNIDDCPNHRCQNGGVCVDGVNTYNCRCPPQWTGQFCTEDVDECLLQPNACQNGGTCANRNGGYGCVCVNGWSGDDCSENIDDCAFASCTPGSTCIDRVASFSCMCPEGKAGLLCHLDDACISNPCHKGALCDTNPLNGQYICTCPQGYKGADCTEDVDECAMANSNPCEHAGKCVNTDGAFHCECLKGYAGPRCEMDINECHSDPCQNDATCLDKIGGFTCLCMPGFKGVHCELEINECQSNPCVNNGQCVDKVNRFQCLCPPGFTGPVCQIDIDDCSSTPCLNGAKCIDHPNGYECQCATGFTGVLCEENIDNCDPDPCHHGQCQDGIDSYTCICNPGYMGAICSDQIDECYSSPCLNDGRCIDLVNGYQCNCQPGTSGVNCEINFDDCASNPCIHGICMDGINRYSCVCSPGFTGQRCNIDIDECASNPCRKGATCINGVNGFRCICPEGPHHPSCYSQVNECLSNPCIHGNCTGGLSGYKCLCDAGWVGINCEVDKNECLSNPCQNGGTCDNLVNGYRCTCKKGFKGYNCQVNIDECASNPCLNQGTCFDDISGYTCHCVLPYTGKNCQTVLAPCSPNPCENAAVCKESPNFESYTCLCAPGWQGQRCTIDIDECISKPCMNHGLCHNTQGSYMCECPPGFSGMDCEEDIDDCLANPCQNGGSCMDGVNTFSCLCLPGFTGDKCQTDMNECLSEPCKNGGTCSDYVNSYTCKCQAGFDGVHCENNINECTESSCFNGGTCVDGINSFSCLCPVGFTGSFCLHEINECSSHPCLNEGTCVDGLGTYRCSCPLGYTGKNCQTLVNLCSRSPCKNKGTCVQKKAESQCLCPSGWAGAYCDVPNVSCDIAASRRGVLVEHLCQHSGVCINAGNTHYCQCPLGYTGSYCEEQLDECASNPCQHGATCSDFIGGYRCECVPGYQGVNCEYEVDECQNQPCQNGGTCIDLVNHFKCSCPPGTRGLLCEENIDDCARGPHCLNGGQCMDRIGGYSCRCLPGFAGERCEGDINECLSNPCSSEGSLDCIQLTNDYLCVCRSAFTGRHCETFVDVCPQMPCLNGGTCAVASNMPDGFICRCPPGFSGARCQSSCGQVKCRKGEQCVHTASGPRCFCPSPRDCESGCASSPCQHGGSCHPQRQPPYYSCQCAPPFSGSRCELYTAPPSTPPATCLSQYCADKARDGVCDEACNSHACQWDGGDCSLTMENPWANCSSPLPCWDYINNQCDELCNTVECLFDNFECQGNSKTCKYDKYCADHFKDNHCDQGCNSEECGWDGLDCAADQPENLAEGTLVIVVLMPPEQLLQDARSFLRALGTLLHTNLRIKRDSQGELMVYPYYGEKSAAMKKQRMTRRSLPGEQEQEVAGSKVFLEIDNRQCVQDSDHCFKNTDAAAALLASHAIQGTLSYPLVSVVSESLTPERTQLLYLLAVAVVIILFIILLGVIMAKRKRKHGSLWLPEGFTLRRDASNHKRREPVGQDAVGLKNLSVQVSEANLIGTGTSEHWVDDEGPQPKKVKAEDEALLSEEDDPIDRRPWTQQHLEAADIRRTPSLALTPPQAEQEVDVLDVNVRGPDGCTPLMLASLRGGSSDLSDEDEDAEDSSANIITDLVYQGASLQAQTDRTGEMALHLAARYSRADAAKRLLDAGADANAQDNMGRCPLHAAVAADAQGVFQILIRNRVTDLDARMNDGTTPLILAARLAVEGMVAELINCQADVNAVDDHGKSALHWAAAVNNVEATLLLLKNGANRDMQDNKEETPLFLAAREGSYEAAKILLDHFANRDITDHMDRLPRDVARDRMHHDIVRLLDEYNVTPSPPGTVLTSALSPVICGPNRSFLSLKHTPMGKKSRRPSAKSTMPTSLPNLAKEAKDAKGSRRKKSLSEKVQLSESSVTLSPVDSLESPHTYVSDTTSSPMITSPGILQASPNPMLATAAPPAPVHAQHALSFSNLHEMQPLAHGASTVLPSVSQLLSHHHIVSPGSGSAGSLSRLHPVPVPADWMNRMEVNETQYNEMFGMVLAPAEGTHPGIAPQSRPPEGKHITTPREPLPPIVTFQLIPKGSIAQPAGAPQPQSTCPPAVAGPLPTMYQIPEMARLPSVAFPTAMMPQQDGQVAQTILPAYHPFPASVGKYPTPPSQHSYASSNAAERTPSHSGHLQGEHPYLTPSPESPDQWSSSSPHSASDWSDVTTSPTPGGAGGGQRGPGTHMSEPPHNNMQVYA
Sequence of Pro-neuregulin-1, membrane-bound isoform (Homo sapiens) (Q02297 whole entry, looked up, the tested form may be a part, canonical isoform): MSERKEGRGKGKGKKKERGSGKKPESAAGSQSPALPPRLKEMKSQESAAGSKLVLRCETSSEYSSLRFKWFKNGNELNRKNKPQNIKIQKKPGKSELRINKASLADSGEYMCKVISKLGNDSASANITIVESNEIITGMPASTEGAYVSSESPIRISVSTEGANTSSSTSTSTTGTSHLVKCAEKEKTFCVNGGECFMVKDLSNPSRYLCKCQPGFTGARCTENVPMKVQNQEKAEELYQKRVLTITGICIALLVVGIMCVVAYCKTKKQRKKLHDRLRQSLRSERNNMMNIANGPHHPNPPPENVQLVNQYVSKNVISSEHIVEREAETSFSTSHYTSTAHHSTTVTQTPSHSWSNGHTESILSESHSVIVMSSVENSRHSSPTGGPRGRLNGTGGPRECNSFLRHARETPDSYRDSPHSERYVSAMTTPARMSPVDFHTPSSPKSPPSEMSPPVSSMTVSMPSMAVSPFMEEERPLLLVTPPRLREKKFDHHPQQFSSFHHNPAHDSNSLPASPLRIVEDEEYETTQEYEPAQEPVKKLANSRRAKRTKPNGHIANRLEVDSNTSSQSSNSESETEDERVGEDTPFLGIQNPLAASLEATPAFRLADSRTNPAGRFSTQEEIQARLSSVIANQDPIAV

As for `CCCCCN1CC=CC23O[C@@H]4C=CCOC(=O)[C@@H]4[C@H]2C(=O)N(CCCCCO)[C@@H]3C1=O` (stereo not given in full), the composite z-score in [1] is 0.346; in [2] it was 1.8; in assay [3], -0.113; in assay [4], -1.11; in [5], -1.26; in [6], -0.48. Further, the composite z-score in assay [7] was 1.29; in [9] it was -0.883; in [10], -0.261; in assay [11] it was 0.421; in assay [15], 1.59; in assay [17] it was -0.121. The composite z-score in assay [18] was -0.361; in assay [19], 0.103; in assay [20] it was -0.167. The z-score was 0.391 (inactive) in [8]; -1.16 (inactive) in assay [12]; 0.249 (inactive) in assay [13]; -1.02 (inactive) in [14]; 2.58 (inactive) in [16].
Regarding `CN(C)C(=O)[C@]1(Cc2ccccc2)N=C(c2ccc(OCCCO)cc2)O[C@@H]1c1ccccc1`, the composite z-score was -0.129 in [1]; 0.984 in assay [2]; 0.0376 in assay [3]; 1.08 in assay [4]; 1.46 in [5]; 1.78 in [6]. For the same molecule, the composite z-score amounted to 1.28 in assay [7]; 0.952 in assay [9]; 0.127 in [10]; 1.52 in assay [11]; 3.52 in [15]; 0.0735 in assay [17]. Further, the composite z-score was 0.372 in [18], 0.771 in assay [19] and -0.0157 in [20]. The z-score in [8] was -0.306 (inactive); in [12] it was 0.0608 (inactive); in assay [13] it was -3.66 (inactive); in [14], -0.344 (inactive); in assay [16], -0.465 (inactive).
As to `COc1cccc(C[C@H]2C[C@@H](CO[Si](C(C)C)(C(C)C)C(C)C)N3C(=O)[C@@]4(C(C)=O)O[C@@]23[C@@H]2C(=O)N(C)C(=O)[C@@H]24)c1`, the composite z-score in [1] was -0.43; in assay [2], 0.199; in assay [3], -0.0697; in assay [4], 0.933; in [5] it was 1.16; in [6], 1.01. Besides, the composite z-score in assay [7] is 0.93; in assay [9] it was 0.307; in assay [10], 0.113; in assay [11], 1.56; in assay [15], 0.189; in assay [17] it was -0.105. For the same molecule, the results for the composite z-score in assay [18], in [19] and in assay [20] were 0.456, 1.16 and 0.127, respectively. For the same molecule, the z-score in assay [8] was -1.14 (inactive); in assay [12], 0.368 (inactive); in [13], 0.827 (inactive); in assay [14], 1.6 (inactive); in assay [16], -0.929 (inactive).
On to `O=C1N(Cc2ccccc2)c2ccccc2[C@H]2OC(c3ccc(OCCCO)cc3)=N[C@@]12Cc1ccccc1`, for which the composite z-score was 0.85 in [1]; 0.205 in [2]; 0.202 in [3]; 0.862 in [4]; 0.45 in assay [5]; 0.924 in assay [6]. Further, the composite z-score in assay [7] is 1.3; in assay [9], 1.03; in [10], 0.115; in [11], 1.54; in assay [15], 2.58; in assay [17] it was -0.0058. Also, the composite z-score is 1.54 in assay [18], 1.1 in assay [19] and -0.0525 in assay [20]. Further, the z-score was -1.69 (inactive) in [8]; -0.915 (inactive) in assay [12]; -0.469 (inactive) in assay [13]; 6.52 (inactive) in assay [14]; -0.905 (inactive) in [16].
Regarding `O=C1NC(=O)C2C1C=CC(C(O)c1ccc(F)cc1)N2Nc1ccccn1` (stereo not given), the composite z-score in assay [1] was 0.22; in assay [2], 0.472; in [3], -0.0634; in [4], 0.354; in assay [5] it was 0.999; in assay [6] it was 0.906. Further, the composite z-score in assay [7] is 0.957; in assay [9], 0.0731; in [10] it was -0.284; in assay [11], 0.477; in [15] it was 2.64; in assay [17] it was -0.103. Further, the composite z-score in [18] was -0.0682; in assay [19], -0.0883; in assay [20] it was -0.0271. Besides, the z-score is 0.632 (inactive) in assay [8]; 0.128 (inactive) in assay [12]; 0.42 (inactive) in assay [13]; 0.333 (inactive) in assay [14]; -1.83 (inactive) in [16].
